Screening data as filed in PubChem.
VHR inh abs – VHR1 phosphatase inhibitors, primary screen, biochemical, absorbance, uHTS. recombinant VHR phosphatase, pNPP absorbance. inhibition, % at 13.3 µM. 290,000 compounds, 0.52% hits; in the data active means inhibition above about 50%
PriA SSB inh – inhibitors of Klebsiella pneumoniae PriA binding to SSB C-terminal tail, primary screen, biochemical, AlphaScreen | AlphaScreen SSBct-PriA binding, biotinylated peptide | inhibition, % at 33 µM | 430,000 compounds, 0.6% hits | AID 1272365, 2023; in the data active means inhibition mostly above about 37%, no sharp cut-off; inactive means mostly below about 20%;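 further: plate controls were negative control peptide for no effect and reference peptide for full effect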
RecA splice inh – Mtb RecA intein splicing inhibitors, primary screen, biochemical, fluorescence, HTS | Protein RecA (Mycobacterium tuberculosis (strain ATCC 25618 / H37Rv)), P9WHJ3 | cell-free RecA intein splicing | inhibition, % (no concentration beside the values) | 290,000 compounds, 0.75% hits | AID 2221, 2009; in the data active means inhibition above about 30%;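 further: 0% = vehicle wells and 100% = reference inhibitor control wells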
Target sequence (P9WHJ3 whole entry, looked up, canonical isoform): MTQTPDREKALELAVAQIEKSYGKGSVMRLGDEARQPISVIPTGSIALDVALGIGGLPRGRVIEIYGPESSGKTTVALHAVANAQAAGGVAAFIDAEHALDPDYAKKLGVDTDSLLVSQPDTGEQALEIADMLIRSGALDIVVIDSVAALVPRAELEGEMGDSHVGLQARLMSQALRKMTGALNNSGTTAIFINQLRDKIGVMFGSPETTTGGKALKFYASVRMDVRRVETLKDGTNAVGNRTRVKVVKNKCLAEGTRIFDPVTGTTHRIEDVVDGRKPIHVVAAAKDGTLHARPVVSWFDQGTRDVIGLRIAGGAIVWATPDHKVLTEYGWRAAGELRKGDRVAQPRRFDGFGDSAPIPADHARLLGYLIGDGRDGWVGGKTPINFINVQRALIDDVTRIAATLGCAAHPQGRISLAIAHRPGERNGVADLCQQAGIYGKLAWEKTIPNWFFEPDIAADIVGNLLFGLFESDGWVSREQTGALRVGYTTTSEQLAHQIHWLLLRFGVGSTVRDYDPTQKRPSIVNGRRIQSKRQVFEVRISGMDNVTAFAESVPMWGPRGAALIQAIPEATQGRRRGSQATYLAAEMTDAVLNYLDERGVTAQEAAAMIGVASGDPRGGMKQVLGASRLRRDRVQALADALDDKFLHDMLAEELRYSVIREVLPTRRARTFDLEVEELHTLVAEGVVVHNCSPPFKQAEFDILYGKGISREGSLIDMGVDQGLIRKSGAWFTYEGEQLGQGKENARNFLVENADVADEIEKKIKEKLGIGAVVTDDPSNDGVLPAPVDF
CCHF vOTU inh-1 – CCHFV vOTU protease inhibitors, primary screen, biochemical, Pep-AMC substrate, fluorescence; Crimean-Congo hemorrhagic fever virus L polyprotein viral ovarian tumor (vOTU) protease …; inhibition, % at 11.5 µM; 370,000 compounds, 0.55% hits; AID 651958, 2012; further: 0% = vehicle wells with enzyme and 100% = no enzyme wells
SARS 3CLpro inh – SARS-CoV 3CLpro protease inhibitors, primary screen, biochemical, quenched FRET. Replicase polyprotein 1ab (Severe acute respiratory syndrome coronavirus), P0C6X7. recombinant SARS-CoV 3CLpro, quenched FRET peptide cleavage. inhibition, % at 6 µM. 290,000 compounds, 0.14% hits; in the data active means inhibition above about 12%
GFP chromo cs – counter-screen: blocks GFP chromophore formation, dose response, counter-screen, biochemical, fluorescence, homogeneous; cell-free GFP chromophore formation; EC50, µM; 2,100 compounds, 83% hits; shares compounds with RecA splice inh; AID 434968, 2010; call rule not given here
CCHF vOTU inh-2 – CCHFV vOTU protease inhibitors, confirmation, biochemical, Pep-AMC substrate, fluorescence. Recombinant CCHFV vOTU. AID 686976, 2013. inhibition, % at 11.5 µM. 1,900 compounds, 17% hits. shares compounds with CCHF vOTU inh-1
Numbers without * were called inactive; · = not tested or not shown. The list is not random: actives were taken first. Their share in the collection is about 1.7%. Unless noted, no stated cut-off is given here; in the data, active means inhibition above about 30%; inactive means the rest.

SMILES | VHR inh abs | PriA SSB inh | RecA splice inh | CCHF vOTU inh-1 | SARS 3CLpro inh | GFP chromo cs | CCHF vOTU inh-2
COc1ccc(CNCc2ccc(F)cc2)c(OC)c1 | -18.7 | -3.2 | 1.2 | 4.2 | -3.1 | · | ·
Cc1ccc2nc(-c3ccc(N)cc3)[nH]c2c1 | · | -6.0 | · | · | · | · | ·
COc1ccc(NC(=O)Nc2ccc(O)c3ccccc23)cc1 | · | -13.3 | 67.4* | 82.1* | · | 4.3* | -17.1
CN1CCN(CCCN2c3ccccc3Sc3ccc(Cl)cc32)CC1 | -3.0 | 36.5 | 3.1 | 6.9 | -2.6 | · | ·
Cc1ccccc1OCC(=O)NC1CC(O)C(CO)C1 (stereo not drawn) | · | -16.0 | · | · | · | · | ·
CCOc1ccccc1NC(=O)c1nc(S(=O)(=O)Cc2cccc(C)c2)ncc1Cl | 5.5 | -2.6 | 7.5 | 7.7 | -5.2 | · | ·
Cc1nnc(N/N=C/c2ccccc2O)n1N | 6.3 | · | 75.2* | 97.0* | 2.0 | 12.2* | -4.0
O=C1C=C(Nc2ccccc2C(=O)O)c2ccccc2C1=O | 16.6 | 2.3 | 96.7* | 71.7* | 4.9 | 2.47* | 94.9*
O=C1C=C(Nc2cccc3cccnc23)c2ccccc2C1=O | 15.6 | 8.1 | 90.1* | 37.9* | 1.5 | 3.59* | 28.8
CCC(=O)NCCn1ncc2c(=O)n(Cc3ccc(Cl)cc3)cnc21 | · | -31.0 | · | · | · | · | ·
COC(CNC(=O)c1ccno1)c1cccc(F)c1 (stereo not drawn) | · | -22.0 | · | · | · | · | ·
COc1ccc(Cl)cc1C(=O)N1CC(c2nc(-c3ncccn3)no2)C1 | · | -4.0 | · | · | · | · | ·
Nc1scc2c(C(=O)N/N=C/c3ccc(Cl)cc3)nn(-c3ccccc3)c(=O)c12 | 6.2 | · | 63.2* | 35.6* | -1.1 | 16.2* | 63.8*
CC(C)=CCC1=C(OCC(=O)O)C(=O)c2ccccc2C1=O | 15.2 | -8.3 | 62.6* | 110.4* | 2.5 | 12* | 85.1*
CCO[C@H]1OC(C(=O)Nc2ccccc2)=C[C@@H](c2ccc(C(F)(F)F)cc2)[C@@H]1CCCO | -1.6 | -2.5 | -0.5 | 32.4* | 4.0 | · | 6.7
CCOc1cc(N2CCOCC2)c(OCC)cc1NC(C)C(=O)N1CCN(CC)CC1 (stereo not drawn) | 16.7 | 4.0 | 0.0 | 31.2* | 5.1 | · | 2.5
Cc1ccc(NC2=CC(=NS(=O)(=O)c3cccs3)c3ccccc3C2=O)c(C)c1 | · | 20.3 | · | · | · | · | ·
O=C(O)COc1ccccc1/C=N/NC(=O)Cc1csc(Nc2cccc(C(F)(F)F)c2)n1 | 3.5 | · | 8.6 | 31.9* | 5.3 | · | -2.1
COc1ccc(NC(=O)c2ccccc2NC(=O)c2ccccc2)cc1 | -6.2 | -0.1 | -0.9 | -0.8 | 3.7 | · | ·
COc1cc(Br)c(C(=O)c2nccc3cc(OC)c(OC)cc23)cc1OC | 0.3 | -7.0 | 84.4* | 111.0* | 8.0 | 0.75* | 90.0*
Cc1[nH][nH]c(=O)c1C(c1ccc(-c2ccc(F)cc2)o1)c1c(C)[nH][nH]c1=O | 18.5 | 0.5 | 96.9* | 45.8* | 5.3 | 0.579* | -8.5
Cn1nc(-c2ccccn2)nc2c(=O)n(C)c(=O)nc1-2 | · | 34.5 | 95.1* | 102.1* | 16.3* | 0.41* | 104.2*
COc1cc(N)c(C(=O)c2nccc3cc(OC)c(OC)cc23)cc1OC | 22.0 | 2.4 | 17.9 | 6.8 | 1.8 | · | ·
CC(=O)Nc1ccc(S(=O)(=O)/N=C2\C(=O)c3ccccc3C([O-])=C2n2cc[n+](-c3ccccn3)c2)cc1 | 9.1 | · | 85.3* | 67.8* | 2.0 | 6.15* | 58.1*
CC1=NN(c2ccc(F)cc2)C(=O)C1C(c1cccc(O)c1)c1c(C)[nH]n(-c2ccc(F)cc2)c1=O (stereo not drawn) | 17.3 | 4.1 | 96.8* | 66.3* | 3.6 | 1.79* | -16.4
Cn1cccc1C=NNC(=O)c1cc(-c2cccs2)nc2ccccc12 | · | 56.4 | · | · | · | · | ·
CCOc1ccc(NC(=S)NCc2ccc3[nH]c(C)cc3c2)cc1 | -17.0 | 4.0 | · | -3.9 | 2.7 | · | ·
O=C(CCN1C(=O)/C(=C/c2ccco2)SC1=S)Nc1ccc(O)cc1C(=O)O | -23.8 | -0.2 | -3.1 | 27.6 | -0.7 | · | ·
O=C(NCCSC1CCOCC1)Nc1ccccc1C(F)(F)F | · | -6.0 | · | · | · | · | ·
